Screening results deposited in PubChem BioAssay by National Center for Advancing Translational Sciences (NCATS).
FLuc inh: inhibitors of firefly luciferase; P08659; purified firefly luciferase, luminescence, 8 min; Potency, µM (top dose mostly 57.1 µM), for inactives: at the top dose activity change, negative = inhibition, hits mostly inhibitors; hit rate 2.2% among 72,000; AID 411; active = well fitted inhibition curve with a large enough effect; inconclusive = small, poorly fitted or top-dose-only effect; note: % is set by controls: 0 for no effect and ±100 for the full control effect; nearly all actives have a fitted effect of over 40% in size
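qHTS concentration-response profiling: light output of P. pyralis luciferase with luciferin and 10 uM ATP, imidazole buffer pH 7.2. Read by luminescence after 8-min room-temperature incubation.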
GBA activity: alters purified human glucocerebrosidase activity; P04062; hit rate 1.1% among 48,000; Potency, µM; purified enzyme, resorufin glucoside fluorescence (screen aimed at inhibitors), 20 min; AID 360; in the data active = potency below about 15 µM; inconclusive = mostly about 16 µM to 33 µM;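 note: the screen sought inhibitors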
Target sequence (P04062 whole entry, looked up): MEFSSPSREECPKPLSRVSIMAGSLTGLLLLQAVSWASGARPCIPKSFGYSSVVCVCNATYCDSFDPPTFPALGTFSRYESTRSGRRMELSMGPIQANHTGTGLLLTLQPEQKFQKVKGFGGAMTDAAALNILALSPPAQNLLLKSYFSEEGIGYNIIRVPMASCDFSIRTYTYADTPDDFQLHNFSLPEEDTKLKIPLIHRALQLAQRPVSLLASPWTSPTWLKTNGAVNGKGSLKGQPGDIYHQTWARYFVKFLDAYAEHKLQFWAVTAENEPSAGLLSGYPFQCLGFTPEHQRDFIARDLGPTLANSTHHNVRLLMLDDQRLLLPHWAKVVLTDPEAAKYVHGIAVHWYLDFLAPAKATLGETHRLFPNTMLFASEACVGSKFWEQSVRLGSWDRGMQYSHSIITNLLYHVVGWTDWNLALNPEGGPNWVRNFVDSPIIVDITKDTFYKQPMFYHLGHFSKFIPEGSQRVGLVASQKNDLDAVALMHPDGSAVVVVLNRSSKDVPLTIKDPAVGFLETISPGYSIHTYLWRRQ
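Normal human glucocerebrosidase (0.2 nM final) was assayed with resorufin β-D-glucopyranoside (30 uM final) in 50mM citric acid/KH2PO4, 10mM sodium taurocholate, 0.01% tween-20, pH 5.9. Compounds were titrated; fluorescence (Ex 548, Em 600) read after 20 min at RT.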
Bst PK mod: alters activity of Bacillus stearothermophilus pyruvate kinase. purified pyruvate kinase, luminescence ATP production; ribose 5-phosphate activator present at AC10. Potency, µM. hit rate 1.2% among 51,000; in the data active = potency below about 11 µM; inconclusive = mostly about 12 µM to 25 µM;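 the screen sought inhibitors and activators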;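 note: scaled between full activation by ribose 5 phosphate and full inhibition by luteolin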
Active calls of the source: *; i = inactive; u = inconclusive; x = no result shown; [ ] = dose if it differs, or a comment. Hits are enriched below; roughly 3.4% of the tested compounds scored in any of these assays. Potency is the fitted concentration of half-maximal effect.

SMILES | FLuc inh | GBA activity | Bst PK mod
CN(C)c1ncc2nc(-c3ccc(F)cc3)c(=O)n(C[C@H]3CCCO3)c2n1 | 0%[11.4 µM] | x | x
Fc1ccccc1N1CCN(c2nc3ccccc3n3nnnc23)CC1 | 0% | 13* | x
COc1ccccc1Nc1nc(N)nc(CSc2ncccn2)n1 | 0% | >77 | >57
N[C@H](Cc1cc(I)c(Oc2ccc(O)c(I)c2)c(I)c1)C(=O)O | 7%[25.5 µM] | x | x
COc1cccc(C(=O)Cn2c(=N)n(C)c3ccccc32)c1 | 1.3µM* | i | 2.5*
C=CCN1CCc2c(cc(O)c(O)c2Cl)[C@H](c2ccccc2)C1 | 2% | x | x
CCOC(=O)c1nn(-c2cc(C(=O)OC)cc(C(=O)OC)c2)cc1O | 2% | >77 | >57
Cc1cc2ccccc2c(=O)n1CC(=O)Nc1ccc2c(c1)OCO2 | 1% | >77 | >57
COc1ccc(C(=O)Nc2nc(-c3cccs3)cs2)cc1 | 16µM* | >77 | u
CCOC(=O)Cc1csc(NC(=O)c2ccc(C)o2)n1 | -4% | >77 | >57
O=C1c2ccccc2S(=O)(=O)N1CC(O)Cn1ccc2ccccc21 (configuration not stated) | 1% | >77 | >57
CCOC(=O)c1cnc(-c2ccccc2)nc1N | 20µM* | >77 | i
COc1ccc(-c2coc3ccc(O[C@@H]4O[C@@H](COC(C)=O)[C@@H](OC(C)=O)[C@@H](OC(C)=O)[C@H]4OC(C)=O)cc3c2=O)cc1 | 0%[11.4 µM] | x | x
Cc1cc(C(=O)COC(=O)c2n[nH]c3ccccc23)c(C)n1C | 13µM* | >77 | u
O=C(Nc1ccccc1)c1cccc(N2C(=O)CCC2=O)c1 | -2% | >77 | >57
Cc1csc(NC(=O)c2sc3nc(-c4cccs4)ccc3c2N)n1 | 20µM* | >77 | 7.4*
COc1ccc(C(=O)Nc2nnc(C(F)(F)F)s2)cc1 | -8% | 3.3* | x
Cc1ccc(C(=O)NCc2nnc(SCC(=O)Nc3sc4c(c3C#N)CCCC4)n2C)cc1 | -4% | >77 | >57
NC(N)=NC(N)=Nc1ccccc1 (tested in a mixture with another compound) | 1%[11.4 µM] | x | x
Cn1c(C(=O)Nc2ccc3c(c2)OCCO3)cc2sccc21 | 3.2µM* | >77 | 3*
COC(=O)c1cc(-c2ccc3ccccc3c2)[nH]c(=O)c1C#N | 3%[11.4 µM] | x | x
c1ccc(C[C@@H](Nc2cccnc2)c2ccccc2)cc1 | 4%[11.4 µM] | x | x
Clc1cc(Cl)c(OCc2nc(-c3ccccn3)no2)cc1Cl | 13µM* | >77 | >57
Cc1nc2cncnc2n(C2CC2)c1=O | 0%[11.4 µM] | x | x
C[C@H]1[C@H](C)CC[C@@]2(C(=O)O)CC[C@]3(C)C(=CC[C@H]4[C@@]5(C)C[C@@H](O)[C@H](O)[C@@](C)(CO)[C@@H]5CC[C@@]43C)[C@@H]12 | -4%[11.4 µM] | x | x
SMILES | FLuc inh | GBA activity | Bst PK mod
O=C(C[C@@H](c1ccccc1)N1CCCCC1)c1ccccc1 | -21%[11.4 µM] | x | x
O=C(c1cccs1)N1CCn2c1nc1ccccc12 | 16µM* | x | i
CCOC(=O)c1c(-c2cccs2)csc1NC(=O)c1ccco1 | 0% | >77 | >57
Cc1c(N=Cc2c(O)n(Cc3ccco3)c(=O)c3ccccc23)c(=O)n(-c2ccccc2)n1C | 4% | >77 | >57
COc1cccc(-c2ccc3ncnc(NCc4ccccc4)c3c2)c1 | 0%[2.29 µM] | x | x
CCOC(=O)c1sc(NC(=O)c2ccc(Br)o2)cc1C | 5µM* | u | 6.4*
Nc1ncnc2c1ncn2[C@@H]1CCCO1 | 3% | x | x
CS(=O)(=O)N1CCC2(CCCN(C(=O)Nc3ccccc3)C2)CC1 | -2%[11.4 µM] | x | x
C[C@H]1CN(S(=O)(=O)c2cccc3cnccc23)CCN1 | -2% | x | x
CC(NC(=O)c1cc2ccccc2o1)C(=O)O (configuration not stated) | 1% | >77 | >57
Cc1ccc(-c2noc(-c3ccccc3C(=O)N3CCN(C)CC3)n2)cc1 | -8% | i | >11
Cc1ccccc1-n1nnnc1SCC(N)=O | -34% | >77 | x
CCN(CC)C(=O)c1sc2nc(-c3ccc(OC)cc3)cn2c1C | 13µM* | >77 | i
COc1ccc(C(=O)Nn2c(C3CCC3)nc3ccccc3c2=O)c(OC)c1 | -1% | >77 | >57
CC(=O)Nc1ccc(N/C=C/C(=O)c2ccc(C)o2)cc1 | 16µM* | >77 | i
CC1CN(S(=O)(=O)c2ccccc2)CC(C)O1 (configuration not stated) | 3% | >77 | >57
COc1ccc(-c2noc(N(C)CC(=O)Nc3cccc(C(F)(F)F)c3)n2)cc1 | 25µM* | >77 | i
COC(=O)c1nn(-c2ccc(-c3ccccc3)cc2)cc1O | 3.2µM* | x | x
CC1(C)[C@@H](O)CC[C@@]2(C)[C@H]1CC[C@]1(C)[C@H]2C(=O)C=C2[C@@H]3C[C@@](C)(C(=O)O)CC[C@]3(C)CC[C@@]21C | 1%[11.4 µM] | x | x
O=C(NCc1ccc2c(c1)OCO2)c1c(F)c(F)c(F)c(F)c1F | 3% | >77 | 7.7*
Cc1nnc(NC(=O)c2sc3ccccc3c2Cl)s1 | 2µM* | 15* | 2.1*
Cc1cc(NC(=O)Cn2cnc3c(cnn3C(C)(C)C)c2=O)no1 | -1% | >77 | >57
COc1cc(NC(=O)Nc2cccc(C(C)=O)c2)cc(OC)c1OC | -27% | >77 | >57
COc1ccccc1CNc1nc(-c2ccccc2OC)nc2ccccc12 | -4%[2.29 µM] | x | x
COC(=O)C/C=C\[C@@H](C)[C@@H](/C=N\OC[C@@H]1O[C@H](c2ccccc2)C=C[C@@H]1Oc1ccc(OC)cc1)NS(=O)(=O)c1ccc(C)cc1 | -2%[11.4 µM] | x | x
SMILES | FLuc inh | GBA activity | Bst PK mod
COc1ccc(-c2noc(COc3ccccc3OC)n2)cc1OC | -10% | x | x
CC(=O)N1CCC2(CC1)CN(c1ccccn1)C2 | -1%[11.4 µM] | x | x
CC(C)CO/N=C1/C[C@@H](O)[C@@H](O)[C@@H]2[C@@H]3C(=O)N(Cc4ccc5c(c4)OCO5)C(=O)[C@H]3CC[C@H]12 | 0%[11.4 µM] | x | x
Cn1cc(C2NC(=O)c3c(sc4c3CCCC4)N2)c2ccccc21 (configuration not stated) | -15% | x | x
C[C@@H](C(=O)O)c1ccc(N2Cc3ccccc3C2=O)cc1 | 5µM* | x | x
Cn1ccc2cc(NC(=O)Nc3cccnc3)ccc21 | 16µM* | x | x
Cc1c(C(=O)Nc2ccc(Cl)cn2)oc2ccccc12 | 1% | >77 | >57
CC1(C)O[C@H]2[C@@H](O1)[C@@H](On1nnc3ccc(Cl)cc31)O[C@@H]2[C@@H]1COC(C)(C)O1 | 4%[11.4 µM] | x | x
COC1=CC(=O)C[C@@H](C)[C@@]12Oc1c(Cl)c(OC)cc(OC)c1C2=O | 0%[11.4 µM] | x | x
Nc1nc(COc2ccc3ccccc3c2)cs1 | 25µM* | >77 | i
O=C(Nc1ccccc1N1CCCC1)c1cccnc1 | -1% | >77 | >57
c1cn(CCCNc2ncnc3nc[nH]c23)cn1 | 2.5µM* | x | x
O=C(Nc1ccc2c(c1)OCO2)Nc1cnccn1 | -20% | >77 | >57
O=C(O)[C@@H](O)[C@@H](O)[C@@H](O)[C@@H](O)c1nc2ccccc2s1 | -7%[11.4 µM] | x | x
COc1ccc(-c2nn3c(-c4ccccc4)nnc3s2)cc1 | -2% | >77 | 3.4*
c1ccc(-c2cc(-c3nc(-c4ccccn4)no3)c3ccccc3n2)cc1 | -5% | x | x
CN(CCO)Cc1ncccc1O | 2%[11.4 µM] | x | x
Cc1cc2ncc(-c3ccc(Cl)cc3)c(N)n2n1 | 13µM* | x | x
CCOc1ccc(N2Cc3ccccc3C2)cc1 | 10µM* | x | x
